Measured values taken from PubChem BioAssay AID1159580 (chemical genetic matrix, 2015).
“And” between values parts separate entries of the source, which are not always exact repeats. Identical values can stand only once. Screen size: about 5,500 compounds; about 2,000 (36%) were called active. Another 18% or so got no clear call; they are omitted. Rule as the data show it: active = normalized growth mostly below about 0.91 (no sharp cut-off); inconclusive = no clear call, values can overlap the other calls; inactive = mostly above about 0.92. This is one part of the list.

Test: chemical genetic growth profiling, strain panel (AID 1159580);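 also: tested at 20 µM; growth read once vehicle control cultures reached saturation at 30 °C; 1 = growth at the plate median or of vehicle wells; lower values mean less growth of the strain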
Details: S. cerevisiae deletion strains, growth OD

Measured: normalized growth

CCOC(=O)[C@H](CCc1ccccc1)N[C@H]1CCc2ccccc2N(CC(=O)O)C1=O
inactive: locus YAL013W, strain DEP1, hits give low values 0.989 | locus YAL021C, strain ccr4, hits give low values 0.961 | locus YAL026C, strain drs2, hits give low values 0.959 | locus YAL030W, strain snc1, hits give low values 0.992 | locus YBL061C, strain skt5, hits give low values 0.988 | locus YBR009C, strain hhf1, hits give low values 0.973 | locus YBR021W, strain FUR4, hits give low values 0.978 | locus YBR023C, strain chs3, hits give low values 0.989 | locus YBR171W, strain sec66, hits give low values 0.976 | locus YBR229C, strain ROT2, hits give low values 0.986 | locus YBR231C, strain swc5, hits give low values 0.96 | locus YBR279W, strain paf1, hits give low values 0.987 | locus YCL011C, strain gbp2, hits give low values 0.992 | locus YCL016C, strain dcc1, hits give low values 0.981 | locus YCL029C, strain bik1, hits give low values 0.966 | locus YCL061C, strain MRC1, hits give low values 0.979 | locus YCL069W, strain vba3, hits give low values 0.99 | locus YCR088W, strain abp1, hits give low values 0.975 | locus YDL005C, strain med2, hits give low values 0.972 | locus YDL035C, strain GPR1, hits give low values 0.998 | locus YDL040C, strain nat1, hits give low values 0.995 | locus YDL074C, strain BRE1, hits give low values 0.998 | locus YDL101C, strain DUN1, hits give low values 0.983 | locus YDL134C, strain PPH21, hits give low values 0.998 | locus YDL185W, strain tfp1, hits give low values 0.978 | locus YDL192W, strain arf1, hits give low values 0.97 | locus YDR001C, strain nth1, hits give low values 1.01 | locus YDR069C, strain doa4, hits give low values 0.978 | locus YDR101C, strain arx1, hits give low values 0.98 | locus YDR137W, strain rgp1, hits give low values 0.992 | locus YDR150W, strain NUM1, hits give low values 0.987 | locus YDR159W, strain sac3, hits give low values 1.01 | locus YDR162C, strain NBP2, hits give low values 0.987 | locus YDR195W, strain ref2 0.961 | locus YDR297W, strain sur2, hits give low values 0.99 | locus YDR318W, strain mcm21, hits give low values 0.977 | locus YDR334W, strain swr1, hits give low values 0.988 | locus YDR335W, strain msn5, hits give low values 0.983 | locus YDR388W, hits give low values 0.976 | locus YDR392W, strain spt3, hits give low values 0.963 | locus YDR502C, strain sam2, hits give low values 0.985 | locus YEL003W, strain gim4, hits give low values 0.992 | locus YEL037C, strain rad23, hits give low values 0.982 | locus YEL061C, strain CIN8 (second series), hits give low values 0.986 | locus YEL061C, strain CIN8, hits give low values 0.989 | locus YER015W, strain faa2, hits give low values 0.985 | locus YER016W, strain bim1, hits give low values 0.979 | locus YER110C, hits give low values 0.979 | locus YER111C, strain swi4, hits give low values 1 | locus YER155C, strain BEM2 (second series), hits give low values 0.902 | locus YER155C, strain BEM2, hits give low values 0.984 | locus YER167W, strain BCK2, hits give low values 0.984 | locus YFR010W, strain ubp6, hits give low values 0.982 | locus YGL078C, strain dbp3, hits give low values 0.977 | locus YGL086W, strain mad1, hits give low values 0.988 | locus YGL167C, strain pmr1, hits give low values 0.983 | locus YGL173C, strain kem1, hits give low values 0.974 | locus YGL227W, strain vid30, hits give low values 0.965 | locus YGL240W, strain doc1, hits give low values 0.949 | locus YGL248W, strain PDE1, hits give low values 0.983 | locus YGL253W, strain hxk2, hits give low values 0.999 | locus YGR078C, strain PAC10, hits give low values 1.01 | locus YGR135W, strain pre9, hits give low values 0.985 | locus YGR229C, strain SMI1, hits give low values 0.994 | locus YGR252W, strain gcn5, hits give low values 1.04 | locus YHR013C, strain ard1, hits give low values 0.977 | locus YHR027C, strain rpn1, hits give low values 0.992 | locus YHR030C, strain SLT2, hits give low values 0.981 and 0.964 | locus YHR079C, strain IRE1 (second series), hits give low values 0.969 | locus YHR079C, strain IRE1, hits give low values 0.964 | locus YHR094C, strain hxt1, hits give low values 0.976 | locus YHR129C, strain ARP1, hits give low values 0.988 | locus YHR142W, strain chs7, hits give low values 0.986 | locus YHR200W, strain rpn10, hits give low values 0.979 | locus YIL066C, strain RNR3, hits give low values 0.985 | locus YIL073C, strain SPO22, hits give low values 1.01 | locus YIL125W, strain kgd1, hits give low values 0.978 | locus YIR030C, strain dcg1, hits give low values 0.968 | locus YJL092W, strain hpr5, hits give low values 0.988 | locus YJL095W, strain BCK1 (second series), hits give low values 0.979 | locus YJL095W, strain BCK1, hits give low values 0.99 and 0.984 | locus YJL115W, strain asf1, hits give low values 0.969 | locus YJL129C, strain trk1, hits give low values 0.973 | locus YJL134W, strain LCB3, hits give low values 0.979 | locus YJL154C, strain vps35, hits give low values 0.992 | locus YJL164C, strain tpk1, hits give low values 0.97 | locus YJL166W, strain qcr8, hits give low values 0.964 | locus YJL168C, strain set2, hits give low values 0.973 | locus YJL187C, strain SWE1 (second series), hits give low values 0.986 | locus YJR043C, strain POL32, hits give low values 0.984 | locus YJR066W, strain TOR1, hits give low values 0.942
